# Screening data: PubChem, National Center for Advancing Translational Sciences (NCATS)
# GALC G270D act: enhancers of human galactocerebrosidase G270D mutant activity in cells; 45,000 compounds, 0.1% hits; AID 1159614; Potency, µM (series often up to 57.5 µM), actives largely listed as activators; P54803; 145M-Twi-hGALC-G270D cells (Twitcher mouse brain line with human GALC G270D), HMU-beta-Gal fluorescence, 48 h; also: 0% is about no effect; nearly all actives have a fitted effect of over 65% in size
# Target sequence (P54803 whole entry G286D): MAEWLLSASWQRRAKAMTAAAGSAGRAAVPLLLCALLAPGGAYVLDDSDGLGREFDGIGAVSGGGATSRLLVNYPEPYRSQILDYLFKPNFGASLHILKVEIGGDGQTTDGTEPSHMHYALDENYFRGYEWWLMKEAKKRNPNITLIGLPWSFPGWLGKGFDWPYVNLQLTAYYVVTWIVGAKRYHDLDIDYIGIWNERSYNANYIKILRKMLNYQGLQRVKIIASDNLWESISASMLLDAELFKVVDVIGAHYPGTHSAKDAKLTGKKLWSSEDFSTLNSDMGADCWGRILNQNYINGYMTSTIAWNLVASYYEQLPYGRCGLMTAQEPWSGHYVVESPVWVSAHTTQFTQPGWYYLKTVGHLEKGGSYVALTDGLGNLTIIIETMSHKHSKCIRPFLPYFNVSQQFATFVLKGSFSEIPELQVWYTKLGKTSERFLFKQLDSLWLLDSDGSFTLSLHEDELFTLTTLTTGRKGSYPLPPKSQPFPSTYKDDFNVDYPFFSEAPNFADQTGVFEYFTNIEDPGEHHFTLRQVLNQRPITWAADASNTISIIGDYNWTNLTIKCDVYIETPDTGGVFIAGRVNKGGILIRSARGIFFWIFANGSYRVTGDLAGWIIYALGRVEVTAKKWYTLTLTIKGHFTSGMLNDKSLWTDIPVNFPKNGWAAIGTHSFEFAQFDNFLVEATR
#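 Fluorescence readout: HMU-β-gal cleavage by mutant GALC (0.1 mM final, citrate/phosphate pH 5.2 with 1 mg/mL taurocholate), stopped with carbonate/bicarbonate plus Triton X-100. Cells: murine Twitcher 145M-Twi expressing human G270D GALC; qHTS for activators.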
# HTT promoter inh: inhibits huntingtin promoter activity; HEK293 HTT promoter firefly luciferase reporter, 24 h; Potency, µM (top dose mostly 57.5 µM), without a hit: at the highest dose activity change, negative = inhibition, usual class: inhibitors; 48,000 compounds, 0.93% hits; AID 1508623; also: nearly all actives have a fitted effect of over 50% in size
#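 Quantitative HTS used concentration series of up to 57.5 uM final on HEK293 luciferase reporter cells, 24 h at 37 degrees C. Readout was Dual-Glo firefly luminescence.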
# HTT-AS act: activates huntingtin-antisense promoter activity. Potency, µM (series often up to 57.5 µM), for inactives: top-dose activity change, positive = activation, actives largely listed as activators. 48,000 compounds, 0.24% hits. HEK293 HTT-AS promoter firefly luciferase reporter, 24 h; response scale: percent change from vehicle, -100% = no light; also: nearly all actives have a fitted effect of over 55% in size
#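 Firefly luciferase readout (Dual-Glo, 10 min RT) after 24 h, 37 °C compound exposure (final up to 57.5 uM) of HEK293 reporter cells cultured 24 h beforehand; PTC124 at 50 uM final as control inhibitor; activity scaled vehicle 0%, zero RLU -100%.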
# An asterisk follows results filed as active; i = inactive; ? = inconclusive; / = not tested or not shown; [ ] = another dose, or the depositor's remark. Hits are enriched below; roughly 1.3% of the tested compounds scored in any of these assays. Calls follow the shape of the dose curve; as a rule, active = well fitted curve in the direction sought with a large enough effect; inconclusive = small, poorly fitted or top-dose-only effect, or another doubt; inactive = no such curve, though single readings can be large; an effect the other way counts as inactive or inconclusive. Potency is read from the fitted curve at half-maximal effect.
SMILES,GALC G270D act,HTT promoter inh,HTT-AS act
Cn1cc(C2=C(c3c4n(c5ccccc35)CCC(CN)C4)C(=O)NC2=O)c2ccccc21 (stereo not given),/,?,24%
O=c1[nH]c(=O)n([C@H]2C[C@@H](O)[C@@H](CO)O2)cc1I,/,23%,-10%
O=C(COc1ccccc1)Nc1cccc(-c2cn3cccnc3n2)c1,i,-1%,15%
O=C1[C@H](Cc2ccc(O)cc2)N2C(=O)CCN(C(=O)NCc3ccccc3)[C@H]2CN1Cc1cccc2ccccc12,/,?,-40%
Fc1cccc(-c2nc(-c3ccncc3)no2)c1,i,40%,4µM*
COc1ccc(OC)c(NS(=O)(=O)c2ccc3c(c2)CCCN3C(=O)C2CCC2)c1,i,?,-14%
COc1c(OCCCN2CCOCC2)ccc2c3n(c(=NC(=O)c4cnc(N)nc4)nc12)CCN3,/,?,-41%[25.1 µM]
COC(=O)N[C@H](C(=O)N1CCC[C@@H]1c1ncc(-c2ccc(-c3ccc(-c4cnc([C@@H]5CCCN5C(=O)[C@@H](NC(=O)OC)C(C)C)[nH]4)cc3)cc2)[nH]1)C(C)C,/,-15%,-17%
COc1cc(N2CCN(C)CC2)ccc1Nc1nc(N)c(C(=O)c2c(Cl)cccc2Cl)s1,/,-12%,-7%
COc1ccc(NC(=O)CCc2nnc3n(C)c(=O)c4sccc4n23)cc1,i,8%,1%
Cc1ccc(S(=O)(=O)N2CCCc3cc(NS(=O)(=O)c4ccc(C)c(C)c4)ccc32)cc1,i,?,-26%
CC(CNc1nc2ccccc2c2nc(-c3ccccc3)nn12)c1ccccc1 (stereo not given),25µM*,-11%,-7%
COc1cc(OC)cc(-c2cc3nc(C)c(CCC(=O)Nc4ccc(C(C)=O)cc4)c(C)n3n2)c1,i,3.2µM*,-78%
Clc1cccc(-n2ncc3c(NC4CCCCC4)ncnc32)c1,i,-27%,?
N#Cc1ccc(COC[C@H]2O[C@@H](n3c(NCc4ccc(Cl)c(Cl)c4)nc4c(N)ncnc43)[C@@H](O)[C@@H]2O)cc1,/,-12%,-17%
Clc1ccccc1-c1nc(-c2ccncc2)no1,i,30%,?
CCOc1ccc(NC(=O)Cn2c(=O)oc3cc(S(=O)(=O)N4CCC(C)CC4)ccc32)cc1,i,10µM*,-49%
Cc1ccc(CNC(=O)c2ccc(-c3nc(CN4CCc5ccccc54)c(C)o3)cc2)cc1,i,-36%,-27%
Cc1nn2c(=O)cc(COC(=O)c3cccc(NC(=O)COc4ccc(C)c(C)c4)c3)nc2s1,i,-4%,4%
Cc1cccc(OCC(=O)Nc2ccc(-c3nc4cc(C)ccc4o3)c(O)c2)c1,i,110%,0.5µM*
O=C(CCn1cnc2onc(-c3ccc(F)cc3)c2c1=O)Nc1ccc(F)c(Cl)c1,i,22µM*,-75%
Cn1c(=O)c2c(nc(NCc3ccccc3)n2Cc2ccccc2)n(C)c1=O,i,?,-31%
CCOC(=O)[C@H](CCc1ccccc1)N[C@@H](C)C(=O)N1[C@@H](C(=O)O)C[C@H]2CCC[C@@H]21,/,?,-18%
CC(C)NC(=O)C1CCN(C(=O)c2cc3sccc3n2Cc2ccc(Cl)cc2)CC1,i,8.9µM*,-60%
COc1ccc(N2CCN(C(=O)C3CCCN(S(=O)(=O)c4ccc5c(c4)CCCN5C(C)=O)C3)CC2)cc1 (stereo not given),i,?,-47%
SMILES,GALC G270D act,HTT promoter inh,HTT-AS act
COc1cc(OC)cc(-c2cc3nc(C)c(CCC(=O)NCCc4cccc(C)c4)c(C)n3n2)c1,i,?,-71%
CCOC(=O)c1[nH]c(C)c(C(=O)NCc2ccc(F)cc2)c1C,i,-37%,0%
CC(CCO)Nc1nc2c(c(=O)n(C)c(=O)n2C)n1Cc1ccc(Br)cc1 (stereo not given),22µM*,-25%,-3%[11.5 µM]
Cn1c(=O)c2sccc2n2c(CCCC(=O)Nc3ccc(Oc4ccc(Cl)cc4)cc3)nnc12,i,40µM*,-27%
C#Cc1cccc(Nc2ncnc3cc(OC)c(OCCCCCCC(=O)NO)cc23)c1,/,55%[116 µM],?
c1ccc2c(-c3cnn4cc(-c5ccc(N6CCNCC6)cc5)cnc34)ccnc2c1,/,-6%,?
O=C(C=Cc1ccc(CN(CCO)CCc2c[nH]c3ccccc23)cc1)NO,/,186%,?
Cc1ccc(-n2ncc3c(NCCc4ccccc4)ncnc32)cc1C,i,21%,?
O=C1NC(=O)C(=Cc2ccc3nccc(-c4ccncc4)c3c2)S1,/,?,-32%
NC1[C@H]2CN(c3nc4c(cc3F)c(=O)c(C(=O)O)cn4-c3ccc(F)cc3F)C[C@@H]12 (stereo not given in full),i,69%,32µM*
COc1ccc(C2=NC3(CCCCCC3)N(CC(=O)Nc3cccc(Cl)c3)C2=O)cc1,i,32µM*,-64%
CCOC(=O)C1CCCN(C(=O)c2cc3c(=O)[nH]c4ccc(C)cc4c3s2)C1 (stereo not given),i,-30%,-17%
CCCn1c(=N)c(C(=O)NCC2CCCO2)cc2c(=O)n3cc(C)ccc3nc21 (stereo not given),13µM*,-1%,-12%
CC(C)c1cnn2c(NCc3ccccc3)cc(NCCCCCCN)nc12,/,?,-23%
Cc1cc(NC(=O)c2cc(Cl)ccc2Cl)ccc1-c1cc2ccccc2oc1=O,i,10µM*,-34%
CN(c1ccc(F)cc1)S(=O)(=O)N1CCCC(C(=O)NCc2ccccc2Cl)C1 (stereo not given),i,?,-27%
CC(=O)Nc1ccc(NS(=O)(=O)c2cc(Br)cc3c2N(C(=O)C2CC2)CC3)cc1,i,-13%,-21%
COc1ccccc1-c1cc2nc(C)c(CCC(=O)Nc3cc(C)ccc3C)c(C)n2n1,i,?,-43%
CCOCc1cc(CN2CCN(c3ccccc3OC)CC2)c(O)c2ncccc12,i,11µM*,-36%
Cc1ccc(Cn2c(SCc3ccc(C(=O)N4CCCCC4)cc3)nc3ccncc32)cc1,i,13µM*,-60%
CCc1nn2c(=O)cc(COC(=O)C(c3ccccc3)c3ccccc3)nc2s1,i,-27%,-13%
CCOc1ccc(-c2nc3cc(NC(=O)COc4cccc(C)c4)ccc3o2)cc1,i,-19%,-18%
O=c1[nH]c2ccc(NCc3ccc(-c4ccccc4)o3)cc2[nH]1,i,?,-32%
COc1ccccc1-c1cc2nc(C)c(CCC(=O)NCCc3ccc(SC)cc3)c(C)n2n1,i,20µM*,-74%
CCOC(=O)C1CCCN(C(=O)c2cc3c(Cl)nc4ccccc4c3s2)C1 (stereo not given),i,5µM*,-84%
Cc1ccc(NS(=O)(=O)c2ccc3c(c2)CCCN3C(=O)C2CCC2)cc1Cl,i,22µM*,-28%
Cc1ccc(S(=O)(=O)Nc2cc(Cl)ccc2C(=O)Nc2nc(-c3ccccc3)cs2)cc1,/,?,-16%
